Data as given in PubChem BioAssay (EPA / NIEHS).
Records with an inconclusive call do not appear. A structure can be active in one record and inactive in another. Active and inactive are the calls of the source. How the source made its calls: active means hit-call score of the fitted dose curve at least 0.9, where 1 is the maximum; inconclusive means response in the unintended direction; inactive means score below 0.9.

Assays:
[1] = ATG_XTT_Cytotoxicity: Cytotoxicity Assessment in the Attagene TRANS-FACTORIAL HepG2 Assay (AID 2283584)
Outline: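 XTT readout of cell number in transfected HepG2 cells, 24 h post-dosing; DMSO serves as negative control and baseline, with activity taken as loss of viability signal.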

[2] = biological target: Cellular tumor antigen p53 (Homo sapiens) (UniProt P04637); experiment: TOX21_p53_BLA_p2_ratio: Tox21 HCT-116 p53 Agonism Beta-lactamase Assay, Ratio, Phase 2 (AID 2283592)
Outline: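 In this cell-based reporter format, HCT116 cells were dosed with chemicals delivered from DMSO by 217-fold dilution and incubated 16 h at 37C. Emission at 460 and 530 nm after 2 h CCF4-AM loading provided the ratio, fitted upward versus DMSO.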

[3] = biological target: Cellular tumor antigen p53 (Homo sapiens) (UniProt P04637); experiment: TOX21_p53_BLA_p5_ratio: Tox21 HCT-116 p53 Agonism Beta-lactamase Assay, Ratio, Phase 5 (AID 2283599)
Outline: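 Beta-lactamase reporter ratio (blue 460 nm over green 530 nm, 405 nm excitation) after 2 h CCF4-AM loading, in HCT-116 cells exposed 16 h at 37 C to compounds pinned at 217-fold dilution. Increases relative to DMSO baseline scored.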

[4] = TOX21_p53_BLA_p3_viability: Viability Assessment in the Tox21 HCT-116 p53 Agonism Beta-lactamase Assay, Phase 3 (AID 2283593);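 further: cells exposed to compound for 16 h before reading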
Outline: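 Cellular ATP was quantified by CellTiter-Glo luminescence, read after 30 min at room temperature. Beforehand, HCT116 cells (4000/well) received compound 5 h post-seeding, 217-fold diluted from DMSO, then incubated 16 h at 37C.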

[5] = biological target: Cellular tumor antigen p53 (Homo sapiens) (UniProt P04637); experiment: TOX21_p53_BLA_p3_ratio: Tox21 HCT-116 p53 Agonism Beta-lactamase Assay, Ratio, Phase 3 (AID 2283596)
Outline: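 HCT116 p53-bla cells (4000/well) given compound in DMSO (217-fold dilution) after 5 h, incubated 16 h at 37C. CCF4-AM substrate 2 h at room temperature; 460/530 nm emission ratio, gain fitted against DMSO.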

[6] = TOX21_p53_BLA_p4_viability: Viability Assessment in the Tox21 HCT-116 p53 Agonism Beta-lactamase Assay, Phase 4 (AID 2283597);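 further: hits lower the luminescence signal meaning cytotoxicity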
Outline: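 We seeded HCT116 p53 reporter cells at 4000/well and waited 5 h. We then added compounds in DMSO at a 217-fold dilution and incubated for 16 h. Viability was read as CellTiter-Glo luminescence after 30 min at RT.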

[7] = TOX21_p53_BLA_p2_viability: Viability Assessment in the Tox21 HCT-116 p53 Agonism Beta-lactamase Assay, Phase 2 (AID 2283591);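 further: compound exposure lasted 16 h at 37 °C; actives lower the ATP signal meaning cytotoxicity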
Outline: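 Cytotoxicity readout: CellTiter-Glo ATP luminescence, 30 min at room temperature, after the beta-lactamase read. Cells were HCT116 exposed 16 h at 37C to compounds pin-transferred at 217-fold dilution from DMSO stocks.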

Measured: AC50

Cellular tumor antigen p53 (Homo sapiens), sequence (P04637 whole entry, looked up): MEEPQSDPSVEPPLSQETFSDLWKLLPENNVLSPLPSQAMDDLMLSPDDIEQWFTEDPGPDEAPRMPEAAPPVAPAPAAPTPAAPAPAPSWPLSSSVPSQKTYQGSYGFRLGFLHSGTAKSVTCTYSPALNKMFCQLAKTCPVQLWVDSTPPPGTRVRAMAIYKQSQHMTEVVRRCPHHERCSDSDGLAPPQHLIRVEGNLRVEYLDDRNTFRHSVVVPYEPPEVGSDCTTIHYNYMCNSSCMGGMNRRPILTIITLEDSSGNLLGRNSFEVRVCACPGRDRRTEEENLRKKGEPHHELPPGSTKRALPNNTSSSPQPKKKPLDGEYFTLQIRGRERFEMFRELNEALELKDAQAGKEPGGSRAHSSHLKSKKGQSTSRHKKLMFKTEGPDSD

CC/C=C\CCCCO
inactive: [1] | [2] | [3]

CN(C)c1ccc(C=O)cc1
inactive: [1] | [2] | [4] | [5]

OC[C@@H](O)[C@H](O)[C@@H](O)[C@@H](O)CO
not listed: [7]
inactive: all other assays above

CCCCCCCCOS(=O)(=O)O
inactive: [7] | [2] | [4]

CC1=CC[C@@H]2C[C@H]1C2(C)C
inactive: [1] | [4] | [6]

C=C(C)C(=O)OCCC(C)OC(=O)C(=C)C (stereo unspecified)
inactive: [1] | [6] | [3]

CCOC(=O)C(=O)OCC
not listed: [6] | [7]
inactive: all other assays above

CC(C)C(=O)c1ccccc1
inactive: [1] | [4] | [5] | [3]

CC1(C)CC(=O)CC(C)(C)N1
not listed: [4] | [7]
inactive: all other assays above

C=CCCCCCCCCC(=O)OCC
not listed: [5] | [7]
inactive: all other assays above

CCCCCCC(O)CCOC(C)=O (stereo unspecified)
inactive: [1] | [2] | [4] | [3]

CC(C)(O)C(=O)c1ccc(OCCO)cc1
inactive: [1] | [2] | [5] | [3]

NCCN1CCNCC1
inactive: [7] | [2] | [4] | [5] | [6] | [3]
active: [2] 0.000307 µM

N=C1N=C(N)c2ccccc21
active: [2] 28.4 µM | [4] 13.6 µM | [5] 27.3 µM | [3] 13.3 µM
inactive: [1]

CN(C)C
not listed: [5] | [7]
inactive: all other assays above

CCCCCCCCCCCCN1CCOCC1
not listed: [6] | [7]
inactive: all other assays above
